# Assay outcomes (PubChem BioAssay)
# An excerpt weighted towards active compounds, which were near 8.1% of everything screened.
# SW480 rerep: induces DNA re-replication in SW480 colon adenocarcinoma cells; SW480 DNA re-replication, Hoechst DNA content imaging, 48 h; hit rate 1.8% among 340,000; Potency, µM (top dose mostly 46.1 µM), without a hit: at the top dose re-replication activation, hits mostly activators; note: % of control where 0% means no effect; nearly all actives have a fitted effect of over 55% in size
#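 Hoechst fluorescence of nuclei (405 nm excitation, 500-530 nm emission) measured by plate-scanning imager after 48 hr compound exposure at 37 C; re-replication scored as increased number of nuclei with elevated intensity.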
# KB-V1 cytotox: kills drug-selected multidrug resistant KB-V1 cells; KB-V1 MDR cells viability, CellTiter-Glo, 72 h; Potency, µM (doses to about 46.1 µM), actives largely listed as cytotoxic; hit rate 3.4% among 400,000; AID 1347076; note: % is set by controls: 0 for no effect and ±100 for the full control effect; nearly all actives have a fitted effect of over 60% in size
#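 Readout: CellTiter-Glo luminescence, 10 min after addition. Cells: KB-V1 MDR subline, 72 h at 37 degrees C with compound. Analysis: corrected, normalized data fitted to concentration-effect curves.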
# MCF10A rerep: induces DNA re-replication in MCF 10a normal breast cells; MCF 10A DNA re-replication, Hoechst nuclear intensity, 48 h; Potency, µM (highest dose often 46.1 µM), for the others: at the top dose activity, positive = re-replication, actives largely listed as activators; hit rate 2.9% among 350,000; note: % of control where 0% means no effect; nearly all actives have a fitted effect of over 50% in size
# ELG1 repair inh: blocks ELG1-dependent DNA repair in HEK293T cells; HEK293T ELG1-luciferase reporter, luminescence, 16 h; DNA damage induced by 5-fluorouridine; Potency, µM (doses to about 46.1 µM), for inactives: at the top dose activity change, negative = inhibition, actives largely listed as inhibitors; hit rate 2.3% among 330,000; AID 504467; note: % is set by controls: 0 for no effect and ±100 for the full control effect; nearly all actives have a fitted effect of over 55% in size
#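 Reporter activity after DNA damage by 5-fluorouridine is monitored. Compound-treated cells incubate 16 hr at 37 °C, then ONE-Glo is added for 30 min before luminescence reading.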
# KB-3-1 tox: KB-3-1 parental cell cytotoxicity | KB-3-1 viability, CellTiter-Glo ATP luminescence, 72 h | Potency, µM (series often up to 46.1 µM), usual class: cytotoxic | hit rate 1.4% among 400,000; note: % is set by controls: 0 for no effect and ±100 for the full control effect; nearly all actives have a fitted effect of over 60% in size
#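 Screening of KB-3-1 cells (DMEM, 10% FBS, phenol-red free) ran from lowest to highest compound concentration; after 72 h at 37 °C viability was read luminescently and curves fitted.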
# Starred values were filed as active, the others as inactive; i = inactive; ? = inconclusive; . = no result given. Calls come from the whole dose curve; as a rule, active = well fitted curve in the direction sought with a large enough effect; inconclusive = small, poorly fitted or top-dose-only effect, or another doubt; inactive = no such curve, though single readings can be large; an effect the other way counts as inactive or inconclusive. Potency is the fitted concentration of half-maximal effect.
SMILES,SW480 rerep,KB-V1 cytotox,MCF10A rerep,ELG1 repair inh,KB-3-1 tox
COc1ccc(C)cc1Nc1n[n+](-c2ccccc2)c(-c2ccc(N(C)C)cc2)s1,?,i,?,-25%,?
CC(=O)Nc1ccc(-c2ccnc3c2CC(C)(C(=O)NCC2CCOCC2)O3)cc1 (centres undefined),.,i,.,.,?
COC(=O)C1CCN(c2ccc([N+](=O)[O-])cc2)CC1,-1%,i,-13%,0%,i
c1ccc(-c2cc(-c3ccccc3)n3ncnc3n2)cc1,1%,i,3%,-20%,i
Cc1cc(-c2ccc(C(C)C)c(S(=O)(=O)N3CCN(c4ccccc4)CC3)c2)on1,6.5µM*,12µM*,?,?,5.8µM*
CCN(CC)CCOCCOC(=O)C(CC)(CC)c1ccccc1 (tested in a mixture with another compound),1%,.,30µM*,.,.
Cc1c(NC(=O)C(C)N(c2ccccc2)S(C)(=O)=O)c(=O)n(-c2ccccc2)n1C (centres undefined),-3%,i,?,7%,i
Cc1c(NC2(c3nnnn3-c3ccc(Br)cc3)CCCCC2)c(=O)n(-c2ccccc2)n1C,3%,3.7µM*,4%,0%,i
COc1ccc(-n2c(-c3ccc(Br)cc3)c[n+]3c2SC(C)C3)cc1 (centres undefined),4%,i,-1%,5.8µM*,5.8µM*
COc1ccccc1CN(Cc1nc2ccccc2c(=O)[nH]1)C(=O)Nc1ccccc1C,10%,i,?,?,i
COc1ccc(C)cc1NC(=O)CSc1nnc(-c2ccc(Br)cc2)o1,20%,i,13µM*,?,i
O=c1cc(-c2ccccc2)oc2ccc(Cl)cc12,0%,21µM*,-1%,.,i
O=C(N/N=C/c1ccc(-c2cccc([N+](=O)[O-])c2)o1)c1ccccc1O,?,i,?,?,i
FC(F)Sc1ccc(-n2c(-c3ccc(Cl)cc3)c[n+]3c2CCC3)cc1,18%,i,?,?,?
C=CCc1c(C)nc(-c2ccccc2)nc1N/N=C/c1ccncc1,23µM*,i,25%,?,i
O=C(O)c1cc(-c2ccco2)nc2ccccc12,2%,?,-20%,15%,i
CCOC(=O)c1c(C)oc2c1c(C=NCc1ccccn1)c(O)c1ccccc12,?,?,12µM*,18µM*,?
O=C1CNCc2[nH]c3ccccc3c2N1c1ccccc1,-1%,23µM*,?,-1%,i
CN1C(=S)SC(C)(C)C1N(O)C(=O)Nc1ccc(Cl)cc1 (centres undefined),-6%,i,-4%,11%,i
O=C(CSc1nnc(-c2ccc(Cl)cc2)n1CC1CCCO1)NC1CCS(=O)(=O)C1 (centres undefined),?,i,1.2µM*,-7%,i
Cc1cc(C)c(S(C)(=O)=O)c(Oc2cccc(Cl)c2)n1,-5%,i,0%,0%,i
CCOc1ccc(CNC(=O)C2CCN(Cc3cc4ccccc4n3Cc3ccccc3C)CC2)cc1,.,i,.,.,i
CC1CN(C(=O)/C=C/c2ccc([N+](=O)[O-])s2)CC(C)O1 (centres undefined),8.2µM*,8.2µM*,?,?,?
CCC(=O)c1ccc(OCC(O)CNC2CCCC2)cc1 (centres undefined),?,i,?,?,i
CCOC(=O)C1(Cc2ccc(Cl)cc2)CCN(C(=O)CCc2cnccn2)CC1,5%,?,-4%,-6%,?
SMILES,SW480 rerep,KB-V1 cytotox,MCF10A rerep,ELG1 repair inh,KB-3-1 tox
Cc1ccc(OCC(=O)Nc2oc(-c3ccccc3)c(-c3ccccc3)c2C#N)cc1,-1%,i,16µM*,.,i
CCN(CC)C(=O)CSc1nnc(-c2ccccc2)o1,?,i,5.2µM*,?,i
Cc1cccc(-c2noc(CN(C(=O)/C=C/c3ccccc3Cl)C(C)C)n2)c1,1%,?,?,-25%,i
CC(C)(C)OC(=O)[C@H](Cc1ccccc1)NC(=O)c1nc[nH]c1C(=O)N[C@@H](Cc1ccccc1)C(=O)OC(C)(C)C,-7%,?,2%,?,16µM*
COc1ccc(N(CC(=O)Nc2cc(Cl)ccc2OC)S(=O)(=O)c2c(C)noc2C)cc1,?,3.3µM*,?,-16%,4.6µM*
CCOc1ccc(NC(=O)CSc2nc(=O)n(Cc3cccnc3)c3c2CCC3)cc1,-5%,i,3%,14%,i
Cn1ccsc1=NC(=O)c1ccc(S(C)(=O)=O)c([N+](=O)[O-])c1,16µM*,.,15µM*,?,.
Cc1nc(N2CCC(C)CC2)c2c(C)c(C(=O)Nc3ccc(C(F)(F)F)cc3)sc2n1,10%,?,?,-10%,i
COc1ccc(/C(O)=C/Sc2nnc(Cc3ccccc3)o2)cc1,-1%,?,7%,-1%,i
CCN(c1ccccc1)S(=O)(=O)c1cc(NC(=O)Nc2ccccc2C#N)ccc1Cl,-11%,i,3%,21µM*,i
COc1ccc(S(=O)(=O)n2nc(OCc3cccs3)cc2N)cc1,-14%,21µM*,12%,-19%,i
Cn1cnnc1SCC(=O)Nc1ccc2nc(SCc3ccccc3F)sc2c1,0%,21µM*,-2%,?,i
CC(C)c1nnc(NC(=O)c2ccc3c(c2)OCO3)s1,-26%,i,0%,?,i
CCc1ccc(C(=O)NNc2ccc(C)c(Cl)c2)cc1,14%,i,4%,18µM*,i
Cc1c(/C=N/O)sc2ccccc12,-4%,21µM*,-1%,3%,?
c1ccc(Cc2nnc(Sc3ccccc3)c3ccccc23)cc1,15µM*,i,?,?,i
Cc1cc(C)n(-c2ccc(C(=O)Nc3ccc(S(=O)(=O)N(C)C)cc3)cc2)n1,-4%,?,?,?,i
CCCOc1ccc(Cn2c(=O)oc3ccc(C)cc32)cc1OC,-2%,12µM*,-4%,-7%,i
O=C(c1cccc(S(=O)(=O)N2CCCC2)c1)N1CCCC(C(F)(F)F)C1 (centres undefined),-8%,i,-1%,-1%,i
CCN(CC)C(=O)COc1ccc2c3c(c(=O)oc2c1C)CCCC3,-3%,i,-5%,?,i
Cc1cc(C(=O)CSc2nnc(-c3ccc(F)cc3)o2)c(C)n1CC1COc2ccccc2O1 (centres undefined),8%,i,16µM*,-16%,i
Cc1ccc(N2CCN(C(=O)NC3CCCCC3)CC2C)cc1 (centres undefined),-30%,i,?,-5%,i
